Only a selection was taken, and hits are over-represented in it overall.
ST2 IL33 inh – IL1RL1 inhibition; AlphaLISA ST2-Fc/biotin-IL-33 interaction, 1 h; Q01638; 78,000 compounds, 2.3% hits; AID 1259354; inhibition, % for hits at 17 µM; in the data active = inhibition above about 30%
Target sequence (Q01638 whole entry, looked up): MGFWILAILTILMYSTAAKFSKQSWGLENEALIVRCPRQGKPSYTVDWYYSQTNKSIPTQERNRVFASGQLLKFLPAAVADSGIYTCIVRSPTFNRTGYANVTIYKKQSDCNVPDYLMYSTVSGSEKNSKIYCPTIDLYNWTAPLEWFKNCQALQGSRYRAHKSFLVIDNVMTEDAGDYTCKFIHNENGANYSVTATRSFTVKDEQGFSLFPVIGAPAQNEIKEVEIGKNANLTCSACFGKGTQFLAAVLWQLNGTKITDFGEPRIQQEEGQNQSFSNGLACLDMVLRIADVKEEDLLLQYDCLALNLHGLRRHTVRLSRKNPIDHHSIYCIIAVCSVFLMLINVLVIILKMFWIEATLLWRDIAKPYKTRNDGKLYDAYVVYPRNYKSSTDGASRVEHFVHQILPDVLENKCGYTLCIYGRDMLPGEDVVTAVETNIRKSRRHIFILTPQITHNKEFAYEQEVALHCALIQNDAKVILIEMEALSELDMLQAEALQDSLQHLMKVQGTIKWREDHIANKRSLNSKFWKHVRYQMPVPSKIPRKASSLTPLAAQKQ
Numbers without * were called inactive; i = inactive; ! = repeats disagree.

SMILES	ST2 IL33 inh
NC(=O)c1cnc2n1CCN(C(=O)c1scc3c1OCCO3)C2	i
O=C1CC(c2ccc(F)c(Br)c2)c2ccc3ccccc3c2N1 (configuration not stated)	i
CCOc1ccc(-n2c(CC)nc3c(cnn3-c3ccc(C)c(C)c3)c2=O)cc1	i
O=C1C(=Cc2ccc3c(c2)OCO3)C(=O)c2ccccc21	i
Cc1cc(Br)c(S(=O)(=O)N2CCN(c3ccccc3)CC2)cc1C	i
CCN1C(=O)NC(=O)/C(=C\c2cn(CC(=O)N3CCOCC3)c3ccccc23)C1=O	i
O=C(O)C1Cc2c([nH]c3ccccc23)C(c2cc(Br)ccc2O)N1 (configuration not stated)	i
CC(=O)Nc1ccccc1/C=C/c1ccc2c(C)ccc(O)c2n1	i
O=C1c2ccc([N+](=O)[O-])cc2C(=O)N1c1c[nH]c(=O)[nH]c1=O	i
Cc1cc(NC(=O)c2cc(-c3ccc4c(c3)OCO4)on2)no1	i
Cc1cc(C(=O)O)c2ccccc2n1	i
COc1ccccc1N1CCN([C@H]2CN(C(=O)CCC(C)C)C[C@@H]2O)CC1	i
O=C(NCc1ccc(F)cc1)c1noc2c1CCc1ccccc1-2	i
O=C1CC(NC2CCN(Cc3ccco3)CC2)CN1CCc1ccccc1 (configuration not stated)	i
CCC(CC)C(=O)Nc1ccc(Nc2nc(C)cc(Nc3ccc(OC)cc3)n2)cc1	39.0%*
COc1cc(C(=O)N2CCN(Cc3ccccc3[N+](=O)[O-])CC2)cc(OC)c1OC	i
O=c1nc(-c2ccccc2)c2ccccc2[nH]1	i
O=C(NC1CCCCC1)C1c2ccccc2C(=O)N1C1CC1 (configuration not stated)	i
COc1ccc(Nc2cc(C)nc(-c3ccccc3)n2)cc1	i
CCOc1ccc(CN2CCOC3(CNCCOC3)C2)cc1CO (configuration not stated)	i
CCC(OC)C(=O)NCc1ccc2[nH]c(-c3ccccc3F)c(C)c2c1 (configuration not stated)	i
CCN(CC)CC(=O)Nc1c(C(=O)c2ccccc2)oc2ccccc12	43.0%*
Cc1ccc(N2CN=C3SCC(=O)N3C2)cc1Cl	i
O=C(Nc1ccc2c(c1)OCO2)c1ccc(Br)cc1	i
CCOC(=O)C1(CCOc2ccccc2)CCN(S(=O)(=O)c2ccc(C)s2)CC1	i
SMILES	ST2 IL33 inh
COc1ccc(OC)c(NC(=O)N2CCCCC2CN2CCOCC2)c1 (configuration not stated)	i
CN(C)c1ccc(/C=C2\N=C(c3ccc([N+](=O)[O-])cc3)OC2=O)cc1	i
O=C1C2C3C=CC(C3)C2C(=O)N1c1cccc(Cl)c1Cl (configuration not stated)	i
CC(C)Nc1ccc(-c2cc(N)nc3[nH]ccc23)nn1	i
COCCN1CCCC(O)(CN2CCC(C(N)=O)CC2)C1=O (configuration not stated)	i
Cc1cc(Cl)ccc1N1C(=O)C(N2C(=O)c3ccc([N+](=O)[O-])cc3C2=O)C1c1cccs1 (configuration not stated)	39.0%*
Cc1ccccc1Cc1c(C)nc2nc(SCC(=O)NC3CC3)nn2c1C	i
COc1ccc(/C=C2/C(=O)N(c3ccc(Cl)c(Cl)c3)N=C2C)cc1OC	65.0%*
C=CCN1C(=O)/C(=c2/sc3nc4ccccc4n3c2=O)c2ccccc21	31.0%*
COc1cc(NC(=O)O[C@@H]2CO[C@H]3[C@@H]2OC[C@@H]3NC(=O)COc2ccccc2)cc(OC)c1	i
CC(=O)Nc1cccc(NC(=O)c2ccc(F)cc2)c1	i
CC1=NN(c2ccc(Cl)c(Cl)c2)C(=O)/C1=C/c1ccccc1	i
Cn1cc(CN2CCN(C3CCS(=O)(=O)C3)CC2)c(-c2cccc(Cl)c2)n1 (configuration not stated)	i
O=C1C2C(C(=O)N1c1cc(Cl)ccc1Cl)[C@H]1C=C[C@@H]2CC1 (some centres not stated)	i
COCCO[C@H]1[C@H](NC(=O)C(C)C)c2ccccc2C12CCN(C(=O)[C@@H](O)c1ccccc1)CC2	i
O=C(NCC1CCCO1)NC1(C(F)(F)F)Oc2ccc(Cl)cc2O1 (configuration not stated)	i
CCN(c1ccccc1)S(=O)(=O)c1cccc2cccnc12	i
CCN(C)c1ccc(/C=C2/C(=O)N(c3ccc(Cl)c(Cl)c3)N=C2C)cc1	30.0%*
Cc1ccc2nc(NC(=O)Nc3ccc(F)cc3)sc2c1	i
COc1ccc(Nc2ccc3c4c(ncnc24)-c2ccccc2C3=O)cc1	i
CCCNC(=O)C1(O)c2ccccc2NC(=O)N1c1ccc(OCC)cc1 (configuration not stated)	i
COc1ccc(-c2noc([C@@H]3C[C@@H](O)CN3Cc3ccncc3)n2)cc1	36.0%*
O=C(c1cccs1)N1CCN(S(=O)(=O)c2cc3c4c(c2)CCN4C(=O)CC3)CC1	i
COc1cc(/C=C2/C(=O)N(c3ccc(Cl)c(Cl)c3)N=C2C)cc(OC)c1OC	55.0%*
COc1ccc(-c2noc([C@@H]3C[C@H](NS(=O)(=O)c4cccs4)CN3C)n2)cc1	41.0%*
SMILES	ST2 IL33 inh
CCC(C)CC(C)CC(CO)CC(C)/C=C(C)/C=C(/CC(C)C(=O)O)C(=O)O (configuration not stated)	i
COc1ccc(-c2cc(C(F)(F)F)nc(NCc3cccs3)n2)cc1	i
Cn1c(=O)c2c(nc(Br)n2Cc2ccc(F)cc2)n(C)c1=O	i
COc1ccc(/C=C/c2nc(-c3ccccc3O)n(-c3ccccc3)n2)cc1OC	36.0%*
CCCCNC(=O)c1noc2c1CCc1ccccc1-2	i
O=C(O)c1cccc(NC(=O)c2ncn[nH]2)c1	i
Cc1ccc(N(C(=O)C(C)(C)C)C2C=CS(=O)(=O)C2)cc1C (configuration not stated)	i
Cc1cccc(NC(=O)CSc2cn(CCNC(=O)c3ccccc3F)c3ccccc23)c1	i
O=C(c1cccn2c(=O)c3c4c(sc3nc12)CCCC4)N1CC=C(c2ccccc2)CC1	i
COc1ccc(/C=C2\N=C(c3ccccc3C)OC2=O)cc1	i
COc1cccc(-c2noc(-c3ccc(N4CCC(N(C)C)C4)nc3)n2)c1OC (configuration not stated)	i
CC1=NN(c2cccc(Cl)c2)C(=O)/C1=C\c1ccc(-c2ccc(C(=O)O)c(Cl)c2)o1	i
Cc1ccc(NC2(C(=O)NCCc3cc(=O)[nH]cn3)CCCC2)cc1	i
Cc1ccccc1-c1nc2cc(NC(=O)c3ccc4c(c3)OCCO4)ccc2o1	i
COc1ccc(NC(=O)C(C)(C)C)cc1	i
O=C(CN1CCN(Cc2ccc(F)cc2)C1=O)NCCc1ccc(Cl)cc1	i
COc1ccc(OC)c(N2C(=O)CC(N3CCN(c4ccc(F)cc4)CC3)C2=O)c1 (configuration not stated)	31.0%*
O=C(c1cc2c(s1)CCCC2)N1CCCn2cncc2C1	i
CNC(=O)CN1C(=O)/C(=C/c2ccccc2F)Sc2ccccc21	i
Cc1nc2c(C(=O)N(C)Cc3ccco3)c[nH]n2c(=O)c1Cc1ccccc1F	i
CC1=C(C#N)C(=O)NC(=O)/C1=C\c1ccc(-c2cccc([N+](=O)[O-])c2)o1	30.0%*
CC(=O)N[C@H]1CC[C@]2(C)CC[C@@H]([C@H](C)C(=O)NC3CCCCC3)[C@H](O)[C@H]2[C@@H]1C	i
Nc1c(Br)cc(O)c2c1C(=O)c1ccccc1C2=O	68.0%*
COc1ccc(C(=O)NCCNc2ccc([N+](=O)[O-])cc2)cc1Cl	i
COc1cc(/C=C2/C(=O)NN(c3ccc(Cl)cc3)C2=O)cc(OC)c1O	30.0%*
CCOC(=O)C1CCN(C(=O)c2cc3c(=O)n4cccc(C)c4nc3n2C)CC1	i
Cc1cnccc1CN(C)Cc1cn(C)c2ccccc12	i

Source: PubChem BioAssay
